Bioassay records as filed in PubChem BioAssay.
Luciferase inh – Photinus pyralis luciferase inhibition; P08659; Potency, µM (highest dose often 115 µM), hits mostly inhibitors; hit rate 2.5% among 76,000; purified P. pyralis luciferase, luminescence, biochemical; AID 1347043; also: nearly all actives have a fitted effect of over 65% in size
Target sequence (P08659 whole entry, looked up): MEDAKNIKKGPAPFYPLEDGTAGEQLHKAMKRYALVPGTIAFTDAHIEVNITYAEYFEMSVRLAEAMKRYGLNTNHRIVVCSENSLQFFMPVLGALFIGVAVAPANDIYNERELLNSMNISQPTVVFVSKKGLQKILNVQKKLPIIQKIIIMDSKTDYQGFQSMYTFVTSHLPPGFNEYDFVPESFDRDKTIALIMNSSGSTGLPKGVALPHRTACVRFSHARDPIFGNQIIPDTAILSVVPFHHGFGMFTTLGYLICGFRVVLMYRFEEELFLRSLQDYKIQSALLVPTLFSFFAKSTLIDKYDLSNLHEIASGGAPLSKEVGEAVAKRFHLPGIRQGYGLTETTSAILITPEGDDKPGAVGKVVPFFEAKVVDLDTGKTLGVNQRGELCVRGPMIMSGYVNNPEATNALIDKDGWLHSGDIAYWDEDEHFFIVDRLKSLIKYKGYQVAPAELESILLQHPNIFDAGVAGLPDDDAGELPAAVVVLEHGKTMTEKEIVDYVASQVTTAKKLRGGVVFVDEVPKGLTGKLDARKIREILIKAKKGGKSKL
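Purified P. pyralis luciferase (10nM final) in 50mM Tris acetate pH 7.5, 10mM Mg acetate, 0.01% Tween-20, 0.05% BSA with 10uM D-luciferin and 10uM ATP. Compounds titrated qHTS. Luminescence imaged on CCD.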
NIH3T3 tox – cytotoxic compounds in NIH 3T3 cells | hit rate 4.3% among 94,000 | AID 1345082 | Potency, µM (titrated, usually from 96.7 µM), most hits filed as inhibitors | NIH 3T3 viability, CellTiter-Glo ATP luminescence, 48-72 h; also: nearly all actives have a fitted effect of over 55% in size
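Cytotoxicity is measured as loss of cellular ATP: NIH 3T3 cells (400/well) are exposed to compound for 48 or 72 hr at 37 °C, then CellTiter-Glo luminescence is imaged after 10 min at room temperature.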
hNpr1 antagonist – antagonists of human natriuretic peptide receptor Npr1 | Potency, µM (top dose mostly 46.3 µM), usual class: inhibitors | hit rate 1.6% among 76,000 | HEK293 hNpr1 GloSensor cGMP, ANP-stimulated luminescence; calls by dose curve; also: nearly all actives have a fitted effect of over 60% in size
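HEK293 cells stably expressing human Npr1 and cGMP GloSensor pGS-40F, loaded 2 h with 2% GloSensor reagent, given compound 30 min at room temperature. Luminescence read before and 20 min after 0.1 nM hNppA.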
HEK cytotox – HEK 293 cell cytotoxicity; HEK 293 viability, ATP luminescence (CellTiter-Glo), 48-72 h; Potency, µM (series often up to 115 µM), most hits filed as inhibitors; hit rate 6.6% among 94,000; also: nearly all actives have a fitted effect of over 60% in size
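HEK 293 seeded at 250 cells/well receive compound via pintool. After 48 or 72 hr at 37 degree Celsius, 5% CO2 and 95% humidity, CellTiter-Glo is dispensed and luminescence read following 10 min at room temperature.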
GPT2 inh – inhibitors of human GPT2 alanine aminotransferase; Q8TD30; AID 1671188; hit rate 0.25% among 100,000; Potency, µM (titrated, usually from 57.7 µM), hits mostly inhibitors; Recombinant GPT2, coupled pyruvate oxidase/HRP Amplex Red fluorescence; also: nearly all actives have a fitted effect of over 60% in size
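Fluorescence read-out: pyruvate from GPT2 turnover coupled to pyruvate oxidase, HRP and Amplex Red (0.2mM ThPP, 0.2U/mL PO and HRP, 50uM Amplex final). Substrates 250uM a-KG, 2mM L-alanine; enzyme 10ng/uL; 30 min RT.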
NPR1 antag cnf – hNpr1 antagonism, confirmation assay; hit rate 76% among 1,400; Potency, µM (series often up to 57.6 µM), hits mostly inhibitors; HEK293 hNpr1 cGMP GloSensor luminescence, ANP-stimulated; shares compounds with hNpr1 antagonist; calls by dose curve; also: nearly all actives have a fitted effect of over 70% in size
Npr2 selectivity – hNpr2 antagonism, selectivity versus Npr1. Potency, µM (highest dose often 57.6 µM), usual class: inhibitors. HEK293 hNpr2 GloSensor cGMP luminescence, CNP-stimulated. shares compounds with hNpr1 antagonist. AID 1347046. hit rate 67% among 1,400; calls by dose curve; also: nearly all actives have a fitted effect of over 70% in size
FLuc counter – FLuc enzyme inhibition, Npr1 counter-screen; purified FLuc enzyme, luminescence, Km substrate; AID 1347047; hit rate 0.7% among 1,400; Potency, µM (series often up to 57.6 µM), actives largely listed as inhibitors; shares compounds with hNpr1 antagonist
GloSensor cGMP – reduces cGMP signal in GloSensor control cells; shares compounds with hNpr1 antagonist; HEK293 GloSensor cGMP, SNP-stimulated, luminescence; Potency, µM (top dose mostly 57.6 µM), usual class: inhibitors; hit rate 69% among 1,400; calls by dose curve; also: nearly all actives have a fitted effect of over 70% in size
Large screens that a line does not name were inactive (follow-up assays come after a bar, where shown); ! = repeats disagree. This is a sample that favours compounds with a hit; in the whole collection about 10% have one here. Unless noted, calls follow the shape of the dose curve; as a rule, active = well fitted curve in the direction sought with a large enough effect; inconclusive = small, poorly fitted or top-dose-only effect, or another doubt; inactive = no such curve, though single readings can be large; an effect the other way counts as inactive or inconclusive.

COC(=O)CNC(=O)c1nc(-c2ccc([S+](C)(=O)[O-])cc2)c2cnccn12	none (no result: Luciferase inh, hNpr1 antagonist)
O=C1N[C@H](CC(=O)N2CCC(Cc3ccccc3)CC2)C(=O)Nc2ccccc21	hNpr1 antagonist 10µM, HEK cytotox inconclusive | NPR1 antag cnf 19µM | Npr2 selectivity 12µM | FLuc counter inactive | GloSensor cGMP inactive
Cc1nn(-c2ccccc2)c2c1C(C)N(C1CCCN(C(=O)C(C)(C)C)C1)C2=O (centres undefined)	none (no result: Luciferase inh, hNpr1 antagonist, GPT2 inh)
CN1CC(=O)N(C2CCCNCC2)Cc2c1ncnc2N1CCC(O)C1 (centres undefined)	none (no result: Luciferase inh, hNpr1 antagonist)
CN1c2cc(C(=O)Nc3ccc(N4CCOCC4)cc3)ccc2C(=O)N2CCCCC21 (centres undefined)	NIH3T3 tox inconclusive, HEK cytotox inconclusive
COCCOC(=O)N1CCC(COc2ccc3c(cnn3CCC(=O)O)c2)CC1	NIH3T3 tox inconclusive, GPT2 inh inconclusive
O=C(c1nc2c(o1)CCN(Cc1cccc(Cl)c1)CC2)N1CCOCC1	NIH3T3 tox inconclusive, hNpr1 antagonist inconclusive, HEK cytotox inconclusive
O=C1Nc2ccccc2CC12CCN(Cc1ccccc1)CC2	none
CN(C)c1nccnc1OC1CCN(C(=O)c2ccccc2Br)C1 (centres undefined)	Luciferase inh inconclusive
FC(F)(F)c1ccc(CN2CCC3(CC2)CC(c2cccnc2)=NO3)cc1	NIH3T3 tox inconclusive, hNpr1 antagonist 2.5µM, HEK cytotox inconclusive, GPT2 inh inconclusive | NPR1 antag cnf 6.9µM | Npr2 selectivity 11µM | FLuc counter inactive | GloSensor cGMP 6.1µM
Fc1ccc(-c2cnc3n2C[C@H](CNCc2ccccc2Cl)OC3)cc1	NIH3T3 tox inconclusive, hNpr1 antagonist 25µM, HEK cytotox 79µM | NPR1 antag cnf 40µM | Npr2 selectivity 40µM | FLuc counter inactive | GloSensor cGMP 40µM
NC(=O)Cc1c[nH]c2ncc(-c3ccc(Oc4ccccc4)cc3)cc12	NIH3T3 tox 22.4µM, hNpr1 antagonist 7.94µM, HEK cytotox 35.5µM | NPR1 antag cnf 7.89µM | Npr2 selectivity 11.1µM | FLuc counter inactive | GloSensor cGMP 7.89µM
CN(C)C(=O)N1CCN(c2nccc(Nc3ccccc3F)n2)CC1	none (no result: Luciferase inh, hNpr1 antagonist)
CCOc1ccccc1C(=O)NC1CCCN(c2cc(-c3ccc(OC)cc3)[nH]n2)C1 (centres undefined)	NIH3T3 tox inconclusive, HEK cytotox inconclusive
COc1ncccc1-c1cc(C(=O)NCCN(C)C)c2c(c1)ncn2C	none (no result: Luciferase inh, NIH3T3 tox, hNpr1 antagonist, HEK cytotox, GPT2 inh) | NPR1 antag cnf inactive | Npr2 selectivity inactive | FLuc counter inactive | GloSensor cGMP inactive
O=C(NCCc1ccccc1F)c1ccc2nnc(-c3ccc(OC(F)(F)F)cc3)n2c1	NIH3T3 tox inconclusive, HEK cytotox inconclusive (no result: Luciferase inh, hNpr1 antagonist)
COc1ccccc1-n1c(=O)c(C(=O)Nc2ccccc2Cl)nc2cccnc21	none (no result: Luciferase inh, hNpr1 antagonist)
CCc1cnc(N2CCC(COc3ccc4c(cnn4CC[S+](C)(=O)[O-])c3)CC2)nc1	hNpr1 antagonist 8.9µM, HEK cytotox inconclusive | NPR1 antag cnf 8.6µM | Npr2 selectivity 9.7µM | FLuc counter inactive | GloSensor cGMP 6.9µM
CC(C)(C)CC(=O)N[C@H]1C[C@@H](Cc2cc(CN3CCN(c4ccccc4)CC3)on2)C1(C)C	NIH3T3 tox inconclusive, hNpr1 antagonist 2.8µM, HEK cytotox 25µM, GPT2 inh inconclusive | NPR1 antag cnf 3.1µM | Npr2 selectivity 3.4µM | FLuc counter inactive | GloSensor cGMP 2.4µM
Cc1n[nH]c(C)c1Cc1ccc(C(=O)N2CCC(CCOc3ccc(F)cc3)C2)o1 (centres undefined)	NIH3T3 tox 35µM, hNpr1 antagonist 16µM, HEK cytotox 22µM | NPR1 antag cnf 24µM | Npr2 selectivity 24µM | FLuc counter inactive | GloSensor cGMP 22µM
COc1cc(Cl)ccc1C(=O)N1CCN(c2cc(-c3cccs3)[nH]n2)CC1	NIH3T3 tox inconclusive, hNpr1 antagonist 11µM, HEK cytotox 25µM | NPR1 antag cnf 19µM | Npr2 selectivity 19µM | FLuc counter inactive | GloSensor cGMP 17µM
COc1ccc(C(=O)N2CCC(Cc3nc(-c4ccc(F)cc4)no3)CC2)c(OC)n1	NIH3T3 tox inconclusive, hNpr1 antagonist 2.8µM, HEK cytotox inconclusive | NPR1 antag cnf 3.4µM | Npr2 selectivity 4.8µM | FLuc counter inactive | GloSensor cGMP 4.8µM
Clc1ccc(C2Cn3nnc(-c4noc(C5CCCC5)n4)c3CO2)cc1 (centres undefined)	HEK cytotox inconclusive
COc1ccc(S(=O)(=O)NC[C@H]2COCc3nc4cc(C)ccc4n32)cc1	NIH3T3 tox inconclusive, hNpr1 antagonist 16µM, HEK cytotox inconclusive | NPR1 antag cnf 31µM | Npr2 selectivity 31µM | FLuc counter inactive | GloSensor cGMP 22µM
c1cc(-c2noc(C3CCOCC3)n2)ccc1OC1CNC1	Luciferase inh inconclusive
O=C(CCC1CCN(S(=O)(=O)c2ccccc2)CC1)Nc1ccccc1	NIH3T3 tox inconclusive, HEK cytotox inconclusive (no result: Luciferase inh, hNpr1 antagonist)
CC(C)c1noc(-c2cn(C3CCN(C(=O)c4cccc(Br)c4)C3)nn2)n1 (centres undefined)	hNpr1 antagonist 11µM, HEK cytotox inconclusive | NPR1 antag cnf 19µM | Npr2 selectivity 22µM | FLuc counter inactive | GloSensor cGMP 22µM
O=C(Nc1ccc(F)c(Cl)c1)C1CCc2sc(C(=O)N3CCOCC3)cc2C1 (centres undefined)	NIH3T3 tox inconclusive, hNpr1 antagonist 8.9µM, HEK cytotox 28µM | NPR1 antag cnf 11µM | Npr2 selectivity 12µM | FLuc counter inactive | GloSensor cGMP 9.7µM
CCn1nc(-c2ccc3c(c2)OCO3)nc1N(C)C	Luciferase inh inconclusive
